Pf growth 48h: Primary qHTS for delayed death inhibitors of the malarial parasite plastid, 48 hour incubation; P. falciparum luciferase growth in erythrocytes, 48 h; Potency, µM (doses to about 28.7 µM), for the others: at the highest dose activity change, negative = inhibition, actives largely listed as inhibitors; 310,000 tested, 5.9% active; AID 504832, 2011; also: % is scaled to controls: 0 for no effect and ±100 for the full control effect
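Erythrocytes infected with P. falciparum carrying an integrated firefly luciferase reporter (2% hematocrit, 0.1% parasitemia final) were exposed to compounds in RPMI 1640 with 0.5% Albumax at 37 C, 5% CO2. Growth inhibition was scored as reduced luminescence.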
Sm TGR block: qHTS Assay for the Inhibitors of Schistosoma Mansoni Peroxiredoxins; Potency, µM (highest dose often 114 µM), for inactives: at the highest dose activity change, negative = inhibition, hits mostly inhibitors; purified TGR, DTNB reduction, TNB absorbance 405 nm; 360,000 tested, 3% active; AID 485364, 2010; also: % is scaled to controls: 0 for no effect and ±100 for the full control effect; nearly all actives have a fitted effect of over 60% in size
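Kinetic colorimetric format: TGR-catalysed, NADPH-driven DTNB reduction monitored via TNB absorbance. Enzyme dispensed at 20 nM; compound exposure 15 min at room temperature before reaction start.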
AMA1 RON2 block: qHTS for Inhibitors of AMA1-RON; Towards Development of Antimalarial Drug Lead: Primary Screen | Plasmodium falciparum AMA1 (3D7) - RON2 peptide interaction | Potency, µM (top dose mostly 58.2 µM), for the others: at the top dose activity change, negative = inhibition, most hits filed as inhibitors | 360,000 tested, 0.2% active | AlphaScreen AMA1-biotinylated RON2 peptide binding;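 also: 0% = vehicle wells and -100% = peptide control; nearly all actives have a fitted effect of over 45% in size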
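AMA1 (3D7) with his tag at 25 nM final met compounds first, then biotinylated RON2 peptide at 25 nM; detection used donor plus acceptor beads, 10 µg/mL apiece, read by AlphaScreen after 30 min at room temperature.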
NS1 inh: qHTS Assay for Inhibitors of Influenza NS1 Protein Function; Potency, µM (highest dose often 46.1 µM), without a hit: top-dose activity, positive = more growth; 270,000 tested, 0.4% active; calls by dose curve; also: actives are rising curves; nearly all actives have a fitted effect of over 50% in size
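Compounds were scored for reversing the slow growth caused by influenza A NS1 in S. cerevisiae, measured by optical density at 600 nm. Assay medium contained 2% galactose at pH 6.0; NS1-free yeast of the same strain were the positive control.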
Pf growth 96h: Primary qHTS for delayed death inhibitors of the malarial parasite plastid, 96 hour incubation; P. falciparum luciferase reporter growth, 96 h; Potency, µM (series often up to 28.7 µM), for inactives: top-dose activity change, negative = inhibition, hits mostly inhibitors; 320,000 tested, 6.9% active; also: % is scaled to controls: 0 for no effect and ±100 for the full control effect
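Infected RBCs, 2% Hct / 0.05% parasitemia final; luciferase-reporter P. falciparum; cpd 96 h, 37 C, 5% CO2; luciferase detection reagent; luminescence.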
Numbers without * were called inactive. Sampled rows, rich in hits. Any-hit rate of the full collection: about 11%. Unless noted, calls follow the shape of the dose curve; as a rule, active = well fitted curve in the direction sought with a large enough effect; inconclusive = small, poorly fitted or top-dose-only effect, or another doubt; inactive = no such curve, though single readings can be large; an effect the other way counts as inactive or inconclusive. Potency is read from the fitted curve at half-maximal effect.

Screening CCCn1nc(C(=O)Nc2nnc(C3CC3)s2)c2ccccc2c1=O returned Pf growth 48h -32%, Sm TGR block 0%, AMA1 RON2 block -10% and Pf growth 96h inconclusive.
CCCS(=O)(=O)N1CCC(C(=O)N2CCCC2)CC1 was read as Pf growth 48h 12%, Sm TGR block 8%, AMA1 RON2 block 0%, NS1 inh 10% and Pf growth 96h 12µM*.
Screening Cn1nnnc1P(=O)(c1ccccc1)c1ccccc1 returned Pf growth 48h -13%, Sm TGR block 14%, AMA1 RON2 block 16%, NS1 inh 5% and Pf growth 96h 10µM*.
Screening O=C(Nc1ccc(Cl)c(S(=O)(=O)N2CCOCC2)c1)c1cc(-c2ccccn2)nc2ccccc12 returned Pf growth 48h 12µM*, Sm TGR block -9%, AMA1 RON2 block -4% and Pf growth 96h inconclusive.
For CCN(c1ccccc1)S(=O)(=O)c1cccc(C(=O)N(C)CCOc2ccccc2)c1 the results were Pf growth 48h -8%, Sm TGR block -7%, AMA1 RON2 block 44% and Pf growth 96h inconclusive.
Cc1ccc(S(=O)(=O)Cc2nnnn2-c2ccccc2)cc1 was read as Pf growth 48h -4%, Sm TGR block 7%, AMA1 RON2 block -4%, NS1 inh 4% and Pf growth 96h 6.6µM*.
For CC(NC(=O)Cc1ccccc1F)c1ccc(F)cc1 (centres undefined) the results were Pf growth 48h 20%, Sm TGR block -5%, AMA1 RON2 block 16% and Pf growth 96h 12%.
`CCCCC(CC)C(=O)Nc1cc(C(=O)NCCC)ccc1N1CCC2(CC1)CC(c1ccccc1)=NO2` (centres undefined) gave Pf growth 48h -38%, Sm TGR block 9%, AMA1 RON2 block -3%, NS1 inh inconclusive and Pf growth 96h 1.5µM*.
Screening O=[N+]([O-])c1cc(-c2ncccn2)c([N+](=O)[O-])s1 returned Pf growth 48h 6%, Sm TGR block 0.32µM*, AMA1 RON2 block -10%, NS1 inh -46% and Pf growth 96h 0%.
For Cc1ccc(NC(=O)CSc2nccn2Cc2ccco2)cc1Cl the results were Sm TGR block -10%.
Cc1ccc(-c2nn(-c3ccc(F)cc3)cc2C(=O)N(C)CC(=O)Nc2ccc(N3CCOCC3)cc2)cc1 was read as Pf growth 48h -19%, Sm TGR block -4%, AMA1 RON2 block -9% and Pf growth 96h inconclusive.
Screening CCOc1ccccc1CN1CCN(CCCc2ccccc2)CC1CCO (centres undefined) returned Pf growth 48h -28%, Sm TGR block 8%, AMA1 RON2 block 0%, NS1 inh 2% and Pf growth 96h 9%.
For N#CC1=C(N)Oc2n[nH]c(-c3ccc(F)cc3)c2C1c1cccnc1 (centres undefined) the results were Sm TGR block -3%, AMA1 RON2 block 9%, NS1 inh 4% and Pf growth 96h 5.9µM*.
`O=C(COc1ccc(Br)cc1Cl)NC1CCN(Cc2ccccc2)CC1` gave Pf growth 48h inconclusive, Sm TGR block -15%, AMA1 RON2 block 5%, NS1 inh -21% and Pf growth 96h 12µM*.
`Nc1nc2c(ncn2[C@@H]2O[C@H](CNS(=O)(=O)N3CCCC3)[C@@H](O)[C@H]2O)c(=O)[nH]1` gave AMA1 RON2 block 0%.
For CCn1cc(/C=C(\NC(=O)c2ccccc2OC)C(=O)NCCCN2CCOCC2)c2ccccc21 the results were Pf growth 48h inconclusive, Sm TGR block -20%, AMA1 RON2 block -11%, NS1 inh -2% and Pf growth 96h 9.3µM*.
`O=C(CCC1N=C2c3ccccc3N=C(SCc3ccccc3F)N2C1=O)NCc1ccc(F)cc1` (centres undefined) gave Sm TGR block -6%.
`Cc1nn(-c2ccccn2)c2nc(-c3cccs3)cc(C(=O)NCc3ccco3)c12` gave Sm TGR block -25%, AMA1 RON2 block 55%, NS1 inh 23% and Pf growth 96h 10µM*.
`CC1CCc2c(sc(NC(=O)/C=C/c3cccs3)c2C(=O)O)C1` (centres undefined) gave Pf growth 48h 6%, Sm TGR block 0%, AMA1 RON2 block -2%, NS1 inh -27% and Pf growth 96h 9.3µM*.
For CCN(Cc1ccccc1)C(=O)c1cc(S(=O)(=O)N2CCOCC2)cn1C the results were Pf growth 48h 46%, Sm TGR block -9%, AMA1 RON2 block -1%, NS1 inh 12% and Pf growth 96h 16%.
`CCOc1cc(NC(=S)NCC2CCCO2)c(OCC)cc1NC(=O)c1ccccc1` (centres undefined) gave Pf growth 48h inconclusive, Sm TGR block -12%, AMA1 RON2 block -10%, NS1 inh 10% and Pf growth 96h inconclusive.
For CCCCN(C)CCCNC(=O)CCn1nc(-c2ccccc2)ccc1=O the results were Pf growth 48h 1%, Sm TGR block 0%, AMA1 RON2 block 16%, NS1 inh -9% and Pf growth 96h 0.12µM*.
Screening CCCC(=O)N1CCCC1(C)C(=O)NCc1ccc(SC)cc1 (centres undefined) returned AMA1 RON2 block -8%.
Screening COc1cc2c(cc1OC)C1=C(C#N)CN(CC(=O)O)CN1CC2 returned Sm TGR block 35µM*, AMA1 RON2 block 50%, NS1 inh inconclusive and Pf growth 96h inconclusive.
Screening O=c1c(C(c2ccccc2)c2c(O)nc3n(c2=O)CCCS3)c(O)nc2n1CCCS2 returned Pf growth 48h 11%, Sm TGR block 4.5µM*, AMA1 RON2 block 32% and Pf growth 96h -13%.
Cc1ccc(OCC(O)Cn2c3ccccc3c3ccccc32)cc1 (centres undefined) was read as Pf growth 48h 9.3µM*, Sm TGR block -30%, AMA1 RON2 block 16%, NS1 inh -67% and Pf growth 96h inconclusive.
O=C(CNc1ccccc1F)Nc1cccc(S(=O)(=O)N2CCCCC2)c1 was read as Pf growth 48h inconclusive, Sm TGR block -16%, AMA1 RON2 block -10% and Pf growth 96h inconclusive.

Screening data deposited in PubChem BioAssay by National Center for Advancing Translational Sciences (NCATS).
